# High-throughput results as filed in PubChem.
# Hits are enriched below; roughly 4.7% of the tested compounds scored in any of these assays.
# TROY signal inh = TROY signaling inhibition; Q293 LMP1-TROYcd NF-kB luciferase reporter, 4 h; inhibition, % at 10 µM; 360,000 tested, 0.98% active;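 active = compounds whose plate-normalised and pattern-corrected inhibition of the luciferase reporter signal at the single screening dose is 50% or more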
# HSP90 refold inh = HSP90 refolding inhibition in rabbit reticulocyte lysate | luciferase refolding luminescence, 3 h | inhibition, % at 5.6 µM | 290,000 tested, 0.91% active | AID 1789;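 active = inhibition above the screen-wide mean plus 3 SD, computed separately per campaign, cut at about 16% in these data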;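 also: 0% = DMSO wells and 100% = 60 µM geldanamycin wells; inhibitors lower the luminescence because luciferase stays unfolded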
# HSF-1 act = increases HSF-1 driven luciferase reporter signal. activation, % at 9 µM. NIH3T3-HGL HSF-1 luciferase reporter, MG132, 8 h; 100% = twice DMSO control signal. 300,000 tested, 1.7% active;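 active = mean replicate activation of at least 50% with a set share of replicates each reaching 50%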;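 also: 0% = median of the neutral control wells and 100% = twice that signal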
# EBV LMP1 NFkB = reduces LMP1-driven NF-kappaB luciferase signal | LMP1-induced NF-kappaB luciferase reporter cells, luminescence | inhibition, % at 12.5 µM | 350,000 tested, 0.69% active; in the data active = inhibition above about 41%;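 also: 0% = neutral control wells and 100% = reference inhibitor control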
# TWEAK Fn14 block = TWEAK-Fn14 signaling inhibition; inhibition, % at 10 µM; AID 1159606; 360,000 tested, 2% active; TWEAK-stimulated Fn14 reporter cells, luciferase luminescence, 8 h; in the data active = inhibition above about 50%
# HSF1 inh = HSF1 inhibition. AID 2098. 300,000 tested, 0.77% active. activity change, negative = inhibition, % at 7.5 µM (by protocol). NIH3T3-HGL HSE-luciferase, MG132-induced, luminescence 8 h; stronger effect = lower value;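 active = more than half of replicate wells show activity change below -50%, luminescence cut by over half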;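 also: luciferase reports HSF-1 transcriptional activity via heat shock element; 0% = median of DMSO wells and -100% = zero luminescence signal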
# * marks the source's active call; other numbers are inactive results; ? = inconclusive; nt = no result given.
SMILES,TROY signal inh,HSP90 refold inh,HSF-1 act,EBV LMP1 NFkB,TWEAK Fn14 block,HSF1 inh
C=C(C)CSc1nnc(-c2ccc(OC)cc2)n1N,9.0,-1.5,6.8,-13.9,-8.9,0.1
CCOc1ccc(NS(=O)(=O)c2ccc(C(=O)N(C)CC(=O)Nc3ccc(C)cc3)cc2)cc1,28.4,nt,58.8*,-5.1,-4.8,30.4
COC(=O)C1(C)CCCC2(C)C3CCC(C(C)C)C(CO)C3C(CO)CC12 (stereo not given),-6.3,nt,nt,-0.5,-0.1,nt
Fc1ccc(Nc2ccc3ccccc3n2)c(F)c1,-1.9,33.8*,-22.2,-5.2,51.9*,-0.4
Cc1cccc(N2CCN(Cc3nc(-c4cccc(Cl)c4)oc3C)CC2)n1,1.8,2.2,22.1,6.1,-10.5,-4.1
COc1ccc(CCNC(=O)c2cc3cc(Cl)ccc3nc2N)cc1OC,18.0,nt,nt,nt,27.7,nt
CC(C)CC(C(=O)Nc1cccc(O)c1)N1C(=O)c2ccccc2C1=O (stereo not given),-3.6,-2.4,-67.4,8.8,-1.0,-59.0*
CC(c1ccccc1)C1C(C#N)=C(N)SC(N)=C1C#N (stereo not given),-9.2,0.1,28.8,-1.5,0.3,-3.5
Cc1cc(/C=C(\C#N)C(=O)Nc2ccc(F)cc2)c(C)n1-c1ccc(N2CCOCC2)c([N+](=O)[O-])c1,37.5,2.2,5.0,26.0,53.4*,7.5
O=C(Nc1nnc(C23CC4CC(CC(C4)C2)C3)s1)c1ccc(N2C(=O)CCC2=O)cc1,8.9,-1.6,11.9,80.8*,-34.2,-1.9
COCCn1c(C)cc(C2=NNC(=NC3CC3)SC2)c1C,86.1*,70.4*,-66.8,83.7*,101.6*,-63.6*
Cc1ccccc1OCc1nnc(SCC(=O)Nc2ccc3c(c2)oc2ccccc23)n1C,-14.8,-1.7,-2.6,-9.1,-49.2,1.8
CC(=O)c1ccc(-n2c(CCC(=O)O)ccc2-c2cccs2)cc1,57.2*,4.2,-4.3,-6.3,60.6*,-9.3
COCC(=O)N(C)C[C@H]1Oc2cc(C#Cc3cccnc3)ccc2S(=O)(=O)N([C@H](C)CO)C[C@H]1C,-0.5,nt,nt,-5.3,-0.7,nt
O=C(Nc1ccccc1)c1ccc2c(c1)CCN2S(=O)(=O)c1ccccc1,-0.5,3.1,5.1,-8.5,-0.8,1.2
O=C(Nc1ccccc1NC(=O)c1ccco1)c1ccccc1,15.8,-2.3,-4.5,-1.5,10.3,-0.4
CC1(C(=O)Nc2cccc(C#N)c2)CCN1C(=O)C1(c2ccccc2)CC1 (stereo not given),10.0,nt,nt,nt,-1.5,nt
O=[N+]([O-])c1cccc(-c2nc(-c3ccccn3)no2)c1,-40.0,6.5,53.6*,10.8,38.8,20.3
COC(=O)c1ccc(CN2CCN(C3CCCC3)C(CCO)C2)cc1 (stereo not given),-13.8,-0.5,8.9,-5.5,3.5,-2.4
CN(Cc1ccc(Cl)c(Cl)c1)C(c1cc2ccccc2o1)c1nnnn1C(C)(C)C (stereo not given),20.4,nt,nt,nt,-2.5,nt
COc1ccc(COc2ccc3ccc(=O)oc3c2)cc1,-37.9,0.4,42.0,-30.1,-28.1,26.4
O=C(O)c1cccc(NC(=O)c2ccc3c(c2)C(=O)N(CC2CCCO2)C3=O)c1 (stereo not given),-33.3,16.7*,-13.0,5.7,0.8,-5.0
Cc1ccc(C(=O)NCCn2ccc3ccccc32)cc1[N+](=O)[O-],-60.1,-0.2,-3.0,-18.9,-3.1,-13.7
Cc1cccc(Nc2nc(N)c([N+](=O)[O-])c(N3CCC(C)CC3)n2)c1,16.7,3.1,19.7,4.9,38.5,9.5
CCCC(C)NS(=O)(=O)c1ccccc1 (stereo not given),-3.1,-4.3,-68.3,-0.7,-16.0,-59.3*
SMILES,TROY signal inh,HSP90 refold inh,HSF-1 act,EBV LMP1 NFkB,TWEAK Fn14 block,HSF1 inh
Cc1ccc(CNC(=O)CC[C@H]2O[C@@H](n3cc(C)c(=O)[nH]c3=O)C[C@@H]2O)o1,-5.3,nt,nt,nt,-5.7,nt
O=C(CCl)N1N=C(c2ccco2)CC1c1cccs1 (stereo not given),17.2,-3.9,54.8*,66.0*,10.0,28.7
Cc1c(Br)cccc1NC(=O)C1(C)CCN1Cc1ccccc1OC(F)F (stereo not given),17.7,nt,nt,nt,4.3,nt
C[C@H](NC(=O)[C@@H]1CCCN1C(=O)[C@@H]1CCCN1)c1ccccc1,-4.6,nt,nt,nt,22.1,nt
CC1(C(=O)Nc2ccc3c(c2)OCCO3)CCN1C(=O)C1(c2ccc(Cl)cc2)CC1 (stereo not given),25.9,nt,nt,nt,59.0*,nt
S=C(N/N=C/c1cccs1)NC1CC2CCC1C2 (stereo not given),-30.1,-3.1,64.4*,-0.5,-5.7,29.9
CCCCCN(C(=O)CCC(=O)OCC(=O)c1ccc(C(C)(C)C)cc1)c1c(N)n(CCCC)c(=O)[nH]c1=O,-66.3,nt,75.7*,1.4,-7.3,24.5
COc1ccc(/C(N)=N/OC(=O)CSc2ccccc2)cc1OC,-45.4,1.7,61.5*,-10.0,-50.0,58.7
O=C(CSCC(=O)N1CCCCC1)Nc1nc(-c2ccccc2)c(-c2ccccc2)s1,7.6,0.6,nt,15.8,51.5*,nt
CCOc1cc(/C=C/C(=O)c2ccc3c(c2)OCCO3)ccc1OCC(=O)N(C)C,-0.7,0.0,67.6*,28.3,42.2,53.0
CC(/C=C/c1ccco1)=N/NC(=O)c1ccccc1Cl,12.9,1.4,?,-16.7,7.9,27.5
CCC(C)C(NS(=O)(=O)c1ccc(C)cc1)C(=O)O (stereo not given),3.3,0.4,0.5,2.2,6.8,3.5
CC(=O)Nc1sc(N/N=C\c2ccccc2)nc1-c1cccs1,-26.6,0.9,20.3,-11.7,-12.6,-3.8
COc1cc(CNc2ncnc3c2ncn3[C@H]2CN(Cc3cc(OC)c(OC)c(OC)c3)C[C@@H](CO)O2)cc(OC)c1OC,-8.8,nt,nt,nt,-7.7,nt
COc1ccc(N=Cc2ccc(-c3ccccc3)o2)cc1,-9.7,0.0,-1.2,-8.9,-2.8,-3.4
N#C/C(=C\c1ccc(Sc2nc3ccccc3[nH]2)o1)c1ccccc1,48.3,3.0,71.1*,9.1,37.2,43.0
N#Cc1c(SCc2ccc(Cl)cc2)sc(C(=O)c2ccccc2)c1N,-0.9,-4.0,3.4,1.2,89.4*,0.9
C/C(CC(=O)Nc1ccc(Cl)c(Cl)c1)=N\NC(=O)C(=O)N1CCCCC1,-4.8,-1.1,54.3*,6.8,-0.7,43.2
O=C(OC1CC2CC1[C@H]1CCCCN1C2=O)N1CCCCC1 (stereo not given in full),3.9,nt,nt,nt,-9.9,nt
C=CCn1c(SCC(=O)Nc2sccc2C(N)=O)nc2ccc(Cl)cc2c1=O,49.0,-0.4,16.7,-9.8,73.5*,15.3
COc1ccc2[nH]cc(C(=O)CCl)c2c1,12.3,0.9,-23.5,-10.4,56.5*,-4.8
COc1ccc(OC)c2c(C)cc(N3CCCCCC3)nc12,-3.5,5.3,3.9,12.1,103.0*,1.6
Cc1c([N+](=O)[O-])c2ccc(O)cc2n1-c1ccccc1,31.5,-0.3,-26.6,34.7,56.1*,-20.4
Fc1ccc(-n2nnc(-c3cccnc3Cl)n2)cc1,-54.0,9.7,29.3,-16.9,5.6,27.0
